Measured values from PubChem BioAssay.
Results with a measured potency or affinity are listed apart. Results filed as inconclusive are left out. Calls of active or inactive are those of the source.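 Rule for the calls, unless noted: active = falling signal with fitted half-maximal potency no higher than twice the top valid tested dose; inconclusive = poor fit quality, or flat fit spanning -70% to -30%; inactive = potency over limit, rising signal, or flat fit inside 30%.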

Legend:
[1] = fungal growth arrest, C. neoformans – Alamar Blue, cherry-picks, dose response (AID 686998)
[2] = C. neoformans lysis by adenylate kinase leakage – AK release luminescence, cherry-picks, dose response (AID 687000;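 active = fitted dose curve reaches 40% lysis signal rise at or below the highest valid concentration tested for that sample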;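 note: luminescent detection of adenylate kinase leaking from lysed yeast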)
[3] = viability loss in HepG2 hepatoma cells – cell-based, cherry-picks, set 2, cytotoxicity control, dose response (AID 687002;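 active = a dose-response fit showing signal loss, with half-maximal concentration no higher than twice the top tested dose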)
[4] = viability loss in HeLa cells – cell-based, ATP luminescence, cherry-pick samples, cytotoxicity control, dose response (AID 687004;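 active = a fitted half-maximal concentration no higher than twice the top valid tested dose, with signal falling as cells die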)

Measured: outcome

COc1ccccc1-c1cnc2c(c1)C(=O)N([C@H](C)CO)C[C@@H](C)[C@H](CN(C)Cc1cncnc1)O2
inactive: [1] | [2] | [3] | [4]

COc1ccc(CN(C)C[C@@H]2Oc3ccc(NC(=O)C4CC4)cc3C(=O)N([C@H](C)CO)C[C@H]2C)cc1
inactive: [1] | [2] | [3] | [4]

C[C@@H]1CN([C@@H](C)CO)C(=O)c2cccc(N(C)C)c2O[C@H]1CN(C)C(=O)Nc1ccc(C(F)(F)F)cc1
inactive: [1] | [2] | [3] | [4]

O=C(C[C@H]1CC[C@H]2[C@@H](COC[C@@H](O)CN2C(=O)c2ccc(F)cc2)O1)N1CCOCC1
inactive: [1] | [2] | [3] | [4]

CCCC#Cc1cnc2c(c1)C(=O)N([C@@H](C)CO)C[C@H](C)[C@H](CN(C)C(=O)Nc1cccc(F)c1)O2
inactive: [1] | [2] | [3] | [4]

Cc1cc(C)c(N2CCCC2C(=O)Nc2cccc(C(F)(F)F)c2)c(C)c1 (stereo not given)
inactive: [1] | [2] | [3] | [4]

CNC[C@H]1Oc2ccc(NC(=O)Cc3cn(C)c4ccccc34)cc2CC(=O)N([C@@H](C)CO)C[C@H]1C
inactive: [1] | [2] | [3] | [4]

C/C=C/c1ccc([C@H]2[C@@H](CO)N(C(=O)CC)[C@@H]2CNC(=O)C2CC2)cc1
inactive: [1] | [2] | [3] | [4]

C[C@@H]1CN([C@H](C)CO)C(=O)c2cc(NC(=O)CCC(F)(F)F)ccc2O[C@@H](C)CCCCO[C@@H]1CN(C)C(=O)c1ccncc1
inactive: [1] | [2] | [3] | [4]

C[C@@H]1CCCCO[C@H](CN(C)C(=O)Nc2ccc(F)cc2)[C@H](C)CN([C@@H](C)CO)C(=O)c2cc(NS(=O)(=O)c3ccc(Cl)cc3)ccc2O1
inactive: [1] | [2] | [3] | [4]

COc1ccccc1CNC(=O)C[C@@H]1CC[C@@H]2[C@H](COC[C@@H](O)CN2Cc2ccccc2)O1
inactive: [1] | [2] | [3] | [4]

COc1ccc(NC(=O)Nc2ccc3c(c2)C(=O)N([C@H](C)CO)C[C@H](C)[C@H](CN(C)C(=O)Cc2ccccc2)OCCCC[C@H](C)O3)cc1
inactive: [1] | [2] | [3] | [4]

O=C(NC(=S)Nc1ccccc1)c1cc([N+](=O)[O-])ccc1N1CCOCC1
inactive: [1] | [2] | [3] | [4]

COC(=O)N(C)C[C@H]1OCc2cn(nn2)CCCC(=O)N([C@H](C)CO)C[C@@H]1C
inactive: [1] | [2] | [3] | [4]

CC(C)NC(=O)N[C@H]1CC[C@@H](CCNC(=O)C2CC2)O[C@@H]1CO
inactive: [1] | [2] | [3] | [4]

CC(C)NC(=O)N(C)C[C@H]1OCCCC[C@@H](C)Oc2ccc(NC(=O)c3ccccc3)cc2C(=O)N([C@@H](C)CO)C[C@@H]1C
inactive: [1] | [2] | [3] | [4]

CCC(=O)N1C[C@H](O)COC[C@@H]2O[C@@H](CC(=O)NCc3ccccc3Cl)CC[C@H]21
inactive: [1] | [2] | [3] | [4]

CO[C@H]1CN(C)C(=O)c2cc(NC(=O)c3ccccc3F)ccc2OC[C@H](C)N(CC2CCOCC2)C[C@H]1C
inactive: [1] | [2] | [3] | [4]

Cc1ccc(OCC(=O)NCc2ccccc2)cc1
inactive: [1] | [2] | [3] | [4]

Cc1noc(C)c1S(=O)(=O)Nc1ccc2c(c1)CC(=O)N([C@@H](C)CO)C[C@H](C)[C@@H](CN(C)S(=O)(=O)c1cn(C)cn1)O2
inactive: [1] | [2] | [3] | [4]

C[C@H]1CCCCO[C@H](CN(C)S(=O)(=O)c2ccc(Cl)cc2)[C@@H](C)CN([C@@H](C)CO)C(=O)c2cc(NS(=O)(=O)c3cccs3)ccc2O1
inactive: [1] | [2] | [3] | [4]

COc1cccc(S(=O)(=O)Nc2ccc3c(c2)[C@@H]2C[C@H](CC(=O)NC4CCCCC4)O[C@H](CO)[C@@H]2O3)c1
inactive: [1] | [2] | [3] | [4]

O=C(Cc1cccs1)N1CCN(c2ccc([N+](=O)[O-])cc2)CC1
inactive: [1] | [2] | [3] | [4]

CCOC(=O)CNC(=O)CSc1ncnc2c1cnn2-c1ccc(OC)cc1
inactive: [1] | [2] | [3] | [4]

C[C@@H]1CN([C@@H](C)CO)C(=O)CCCn2cc(nn2)CO[C@@H]1CN(C)C(=O)CCCN(C)C
inactive: [1] | [2] | [3] | [4]

C[C@H]1CN([C@@H](C)CO)C(=O)c2cc(NC(=O)Nc3ccc4c(c3)OCO4)ccc2O[C@@H]1CN(C)CC1CCCCC1
inactive: [1] | [2] | [3] | [4]

COc1ccccc1C(=O)Nc1ccc2c(c1)C(=O)N(C)C[C@@H](OC)[C@H](C)CN(C)[C@@H](C)CO2
inactive: [1] | [2] | [3] | [4]

CCCC#Cc1ccc2c(c1)O[C@@H](CN(C)C)[C@@H](C)CN([C@@H](C)CO)S2(=O)=O
inactive: [1] | [2] | [3] | [4]

CCS(=O)(=O)N1CCCCN2[C@H](CO)[C@@H](c3ccc(-c4ccc(C#N)cc4)cc3)[C@@H]2C1
inactive: [1] | [2] | [3] | [4]

COc1ccccc1NC(=O)N[C@H]1CC[C@@H](CCn2cc(-c3ccccc3OC)nn2)O[C@@H]1CO
inactive: [1] | [2] | [3] | [4]

CCC(C)(NC=O)C(=O)Nc1c(C)cccc1C (stereo not given)
inactive: [1] | [2] | [3] | [4]

COc1ccc(S(=O)(=O)N[C@@H]2C=C[C@@H](CC(=O)N3CCC(Cc4ccccc4)CC3)O[C@H]2CO)cc1
inactive: [1] | [2] | [3] | [4]

CCCNC(=O)Nc1ccc2c(c1)C(=O)N(C)C[C@@H](OC)[C@@H](C)CN(C(=O)CC)[C@H](C)CO2
inactive: [1] | [2] | [3] | [4]

CCCNC(=O)Nc1ccc2c(c1)C(=O)N(C)C[C@H](OC)[C@@H](C)CN(C(=O)CC)[C@@H](C)CO2
inactive: [1] | [2] | [3] | [4]

C[C@H]1CN([C@@H](C)CO)C(=O)CCCn2nncc2CO[C@@H]1CN(C)Cc1cccc(C(F)(F)F)c1
inactive: [1] | [2] | [3] | [4]

CNC(=O)C[C@@H]1CC[C@@H]2[C@H](COC[C@@H](O)CN2C(=O)Nc2ccc3c(c2)OCO3)O1
inactive: [1] | [2] | [3] | [4]

COc1ccccc1C(=O)N1C[C@H]2[C@@H](c3ccccc31)[C@@H](CO)N2C(=O)Cc1ccccc1
inactive: [1] | [2] | [3] | [4]

CO[C@H]1CN(C)C(=O)c2cc(NC(C)=O)ccc2OC[C@H](C)N(Cc2cccc(F)c2)C[C@@H]1C
inactive: [1] | [2] | [3] | [4]

CCCNC(=O)[C@@H]1[C@@H](CO)[C@@H]2Cn3c(cccc3=O)[C@H]1N2C(=O)Nc1cc(F)ccc1F
inactive: [1] | [2] | [3] | [4]

C[C@@H]1CN([C@@H](C)CO)C(=O)c2cccc(NC(=O)c3ccncc3)c2O[C@H]1CN(C)C(=O)Nc1ccccc1
inactive: [1] | [2] | [3] | [4]

O=C(C[C@H]1C[C@@H]2c3cc(NC(=O)CC4CC4)ccc3O[C@@H]2[C@@H](CO)O1)NCc1cccc(F)c1
inactive: [1] | [2] | [3] | [4]

O=C(c1ccco1)N1N=C(c2cccs2)CC1c1ccccc1O (stereo not given)
inactive: [1] | [2] | [3] | [4]

O=C(NC[C@H]1[C@@H](c2ccccc2)[C@@H](CO)N1C(=O)C1CCC1)NC1CCCC1
inactive: [1] | [2] | [3] | [4]

CN1CCN(C(=O)C[C@@H]2CC[C@H]3[C@@H](COC[C@H](O)CN3C(=O)Cc3ccccc3)O2)CC1
inactive: [1] | [2] | [3] | [4]

C[C@H](CO)N1C[C@H](C)[C@@H](CN(C)C(=O)C2CCOCC2)Oc2ncc(C#CCc3ccccc3)cc2C1=O
inactive: [1] | [2] | [3] | [4]

COc1ccc(NC(=O)N(C)C[C@H]2OCc3ccccc3-c3c(n(C)c4ccccc34)C(=O)N([C@H](C)CO)C[C@@H]2C)cc1
inactive: [1] | [2] | [3] | [4]

C[C@@H]1CN([C@H](C)CO)C(=O)Cc2cc(NC(=O)CCCCCC(=O)Nc3ccccc3N)ccc2O[C@H]1CN(C)Cc1ccc2c(c1)OCO2
inactive: [1] | [2] | [3] | [4]

CNC[C@@H]1OCCCC[C@H](C)Oc2ccc(NC(=O)c3ccccc3)cc2C(=O)N([C@@H](C)CO)C[C@@H]1C
inactive: [1] | [2] | [3] | [4]

C[C@H](NC(=O)C[C@@H]1C=C[C@H](NC(=O)CN2CCOCC2)[C@@H](CO)O1)c1ccccc1
inactive: [1] | [2] | [3] | [4]

O=C(CN(c1ccccc1)S(=O)(=O)c1ccc(F)cc1)NC1CCS(=O)(=O)C1 (stereo not given)
inactive: [1] | [2] | [3] | [4]
